Screens (PubChem BioAssay)
Only some compounds are listed: those with a hit (about 11% of all), similar ones and a draw of the others.
PNC assembly inh: blocks assembly of the perinucleolar compartment; PC3M PTB-GFP, PNC prevalence imaging, 16 h; stronger effect = lower value; activity change (PNC), negative = inhibition, % at 10 µM; actives 3.1% (n = 140,000); AID 2417;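 active = readout at or below -70, meaning at least 70% loss of cells showing the perinucleolar compartment, a nuclear body marking cancer cells; inconclusive = readout between -30 and a set limit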;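 also: plate controls were DMSO wells for no effect and camptothecin positive control wells for full effect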
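Compounds are pinned in duplicate onto adhered PC3M cells stably expressing GFP-tagged PTB and incubated 16 h at 37 C. Cells are then fixed, nuclei stained with Hoechst, and PNC-positive cells counted.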
ALDH1A1 inh: ALDH1A1 (human) enzyme inhibition | Purified ALDH1A1, NADH fluorescence, propionaldehyde substrate | Potency, µM (titrated, usually from 75.3 µM), inactives show top-dose activity, negative = inhibition, usual class: inhibitors | actives 7.3% (n = 220,000) | AID 1030;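 also: potency is read from the fitted curve at half-maximal effect; plate controls were no enzyme wells and a reference inhibitor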
Target sequence (P00352 whole entry, looked up): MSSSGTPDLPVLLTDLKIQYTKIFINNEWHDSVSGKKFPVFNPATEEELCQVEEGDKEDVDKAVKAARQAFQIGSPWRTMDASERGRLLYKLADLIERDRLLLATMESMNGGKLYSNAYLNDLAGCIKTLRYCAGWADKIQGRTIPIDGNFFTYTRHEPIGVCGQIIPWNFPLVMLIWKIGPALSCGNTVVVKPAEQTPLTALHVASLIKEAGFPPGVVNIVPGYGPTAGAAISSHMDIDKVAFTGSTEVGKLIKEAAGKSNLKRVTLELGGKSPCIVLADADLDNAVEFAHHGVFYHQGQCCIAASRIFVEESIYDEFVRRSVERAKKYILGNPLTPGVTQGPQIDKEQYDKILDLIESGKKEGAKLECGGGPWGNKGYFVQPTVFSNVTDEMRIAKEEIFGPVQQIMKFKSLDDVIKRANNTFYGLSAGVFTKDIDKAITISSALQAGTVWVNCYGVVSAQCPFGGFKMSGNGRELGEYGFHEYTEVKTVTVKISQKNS
HPGD block: inhibitors of human 15-hydroxyprostaglandin dehydrogenase (HPGD) | P15428 | purified HPGD, NADH fluorescence kinetic, PGE2 substrate | Potency, µM, without a hit: at the highest dose activity change, negative = inhibition, most hits filed as inhibitors | actives 4.3% (n = 150,000) | AID 894; also: potency is read from the fitted curve at half-maximal effect
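20 nM HPGD preincubated 15 min at room temperature with compound in 50 mM Tris-HCl pH 8, 0.01% Tween 20. Started with 1 mM NAD+ and 30 uM prostaglandin E2; NADH fluorescence (360/450 nm) read 5 times over 30-s intervals, last minus first.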
Starred values were filed as active, the others as inactive; ? = inconclusive; / = not tested or not shown; [ ] = remark or other dose. Unless noted, calls follow the shape of the dose curve; as a rule, active = well fitted inhibition curve with a large enough effect (not every such curve was filed as active); inconclusive = small, poorly fitted or top-dose-only effect, or another doubt; inactive = no such curve, though single readings can be large or run the other way. Unless noted, % is scaled to controls: 0 for no effect and ±100 for the full control effect.

SMILES | PNC assembly inh | ALDH1A1 inh | HPGD block
CCOC(=O)CN1C(=O)N[C@@H](c2cccc(F)c2)C(C(=O)OC)=C1C | / | 10%[13.5 µM] | -9%
COC(=O)CCC(=O)OC1(C)C(=O)C2=CN(Cc3ccccc3)C(c3ccc(OC)cc3)=CC2=C(Br)C1=O (stereo unspecified) | / | -15%[13.5 µM] | -3%
Cn1c(N)c(C(=O)COC(=O)c2ccnc3ccccc23)c(=O)n(C)c1=O | -85* | -1% | ?
O=C(CSc1nnc2c3ccccc3c3ccccc3c2n1)Nc1ccccc1 | 65 | 0% | -10%
O=C(NCC(c1ccco1)N1CCN(c2ccccc2)CC1)c1ccc2c(c1)OCO2 (stereo unspecified) | / | -8% | /
CCOC(=O)N/N=C1/C[C@@H](O)[C@@H](O)[C@@H]2[C@@H]3C(=O)N(C(C)(C)C)C(=O)[C@H]3CC[C@@H]12 | / | 10%[13.5 µM] | /
COc1ccc(C2(CNS(=O)(=O)c3ccccc3)CCOCC2)cc1 | / | -9% | /
Cc1cc(N2C(=O)C3CCC(c4ccccc4)CC3C2=O)no1 (stereo unspecified) | / | 6% | /
Cc1ccc(NC(=O)c2cc(N3C(=O)CCC3=O)ccc2N2CCOCC2)cc1 | / | -1% | /
CCOc1ccc(NC(=S)N(Cc2ccc(N(C)C)cc2)Cc2ccco2)cc1 | 30 | 8.9µM* | -14%
CC(C)(Oc1ccc(-c2cccc3ccccc23)cc1)C(=O)O | / | 5%[13.5 µM] | -1%
CCN(CC)S(=O)(=O)c1ccc(C(=O)NCCc2cc3c(OC)ccc(OC)c3[nH]c2=O)cc1 | ? | ? | -5%
Cc1ccccc1NC(=O)CC1SCCNC1=O (stereo unspecified) | -92* | 20% | -14%
N#C/C(=C\c1cn[nH]c1-c1ccc(Cl)cc1)C(=O)NCc1ccccc1 | ? | 22µM* | ?
COc1ccc(S(=O)(=O)CC2(O)CCN(C(=O)C(C)(C)C)CC2)cc1 | / | -2% | /
CCOC(=O)c1c(NC(=O)CSc2nnc(C)s2)sc2c1CCC(CC)C2 (stereo unspecified) | -20 | ? | -14%
CCC1CCCCN1C(=O)C1CC(c2cc(Cl)c(OC)cc2OC)=NO1 (stereo unspecified) | 25 | ? | 14µM*
Cc1c(-n2c(SCC(=O)NC(C)C)nc3ccccc3c2=O)c(=O)n(-c2ccccc2)n1C | / | 8% | /
Cn1ncc(C(N)=O)c1NC(=S)NC(=O)c1ccc(Br)o1 | / | 7.9µM* | /
O=C(O)C[C@H](Nc1ccccc1)C(=O)O | / | -2%[13.5 µM] | -10%
COc1ccccc1C(=O)C1CCCN(C(=O)c2cccc(-n3cccn3)c2)C1 (stereo unspecified) | / | -11% | /
O=C(NNC(=O)c1ccc(Cl)cc1Cl)Nc1ccccc1 | 46 | 6% | -5%
Cc1cccc(OCCNc2nc3c(c(=O)n(C)c(=O)n3C)n2C)c1 | -97* | -21% | -15%
Cc1snc(SCC(=O)c2ccc([N+](=O)[O-])cc2)c1C#N | / | 2.8µM* | /
COC(=O)CSc1ccc(S(=O)(=O)N2CCCCCC2)cc1[N+](=O)[O-] | / | 10µM* | /
SMILES | PNC assembly inh | ALDH1A1 inh | HPGD block
CN=C(NC)SC1CC(=O)N(c2ccccc2)C1=O (stereo unspecified) | -18 | 10% | 4%
COCCN(CCOC)C(=O)c1cc2sc3ccccc3c2s1 | 17 | ? | ?
CCOC(=O)CNc1ccc(OC(F)(F)F)cc1 | / | 8% | /
COc1cccc2cc(C(=O)OC3CCN(C)CC3)c(=O)oc12 | -27 | -5% | -4%
COc1cc(/C=C/C(=O)N2CCCc3ccccc32)cc(OC)c1OC | 15 | 14µM* | -10%
COc1ccc(-n2c(=O)c3ccccc3n(CC(=O)OCc3ccccc3)c2=O)cc1OC | / | 6% | /
CCO[C@H]1OC(C(=O)N2CCN(Cc3ccc4c(c3)OCO4)CC2)=C[C@@H](C)[C@@H]1CCCO | / | 0% | /
O=C1CC(c2ccsc2)Sc2ccccc2N1 (stereo unspecified) | / | -13% | /
N#C/C(=C(/O)CN1CCOCC1)c1nc(-c2ccccc2)cs1 | 28 | 1% | -11%
COC(=O)[C@@]1(Cc2ccc(OC)cc2)[C@@H]2C(=CC(=O)[C@H]2CC(=O)C(=O)N2CCCC2)CN1C(=O)c1ccccc1 | 73 | -1% | -7%
COC(=O)c1c(-c2ccccc2Cl)noc1/C=C/N(C)C | / | 1.3µM* | /
Cc1nnc2c3ccccc3c(Cl)nn12 | / | 3% | /
CSc1ncccc1C(=O)OCC(=O)NC(=O)NCCC(C)C | 39 | ? | -23%
O=C(NCc1ccccn1)C1CCCCC1 | / | 2% | /
C=C(C(=O)c1ccccc1)C(C)C(=C)C(=O)c1ccccc1 | -21 | -2% | -4%
NC(=O)N/N=C\c1ccc([N+](=O)[O-])o1 | / | -14%[20.9 µM] | -13%
O=c1[nH]c2ccc(S(=O)(=O)N3CCCCC3)cc2o1 | -29 | -1% | 0%
COc1cc(/C=N/NC(N)=O)cc([N+](=O)[O-])c1O | / | 4% | /
CCCCC(CC)CNC(=O)C1CC=CCC1C(=O)O (stereo unspecified) | -2 | 4% | 0%
CC(C)Cn1cnc2c(Sc3c([N+](=O)[O-])ncn3C)nc(N)nc21 | / | -1%[13.5 µM] | 0%
Cc1ccc(NC(=O)NCc2ccc3c(c2)OCO3)cc1 | -10 | -1% | -6%
Cc1cc(C(=O)COC(=O)CC2Sc3ccccc3NC2=O)c(C)n1-c1ccc(Br)cc1 (stereo unspecified) | ? | 12µM* | -13%
O=c1c(Cl)c(N2CCN(c3ccc(F)cc3)CC2)cnn1C12CC3CC(CC(C3)C1)C2 | -23 | ? | -13%
O=C(NCC1CCCO1)/C(=C/c1cn(-c2ccccc2)nc1-c1cccnc1)NC(=O)c1ccccc1 (stereo unspecified) | / | 0.56µM* | /
O=C(CSc1ncn[nH]1)Nc1ccc(S(=O)(=O)N2CCCC2)cc1 | 7 | 3% | -2%
SMILES | PNC assembly inh | ALDH1A1 inh | HPGD block
Cc1ccc(OCC(=O)NCc2cccs2)cc1 | ? | -6% | 22µM*
COc1cc(NC(=O)COC(=O)/C=C/c2c(C)nn(-c3ccc(F)cc3)c2Cl)cc(OC)c1 | 5 | -4% | -22%
Cc1ccc(C(=O)CSc2nn3c(=O)c(C(C)(C)C)nnc3s2)cc1 | 19 | ? | -11%
S=c1[nH]nc(CN2CCCCC2)n1Cc1ccccc1 | / | 2% | /
Cc1cc(C)cc(N(CC(=O)NC2CC3CCC2C3)S(C)(=O)=O)c1 (stereo unspecified) | ? | 8% | -5%
CC(=Nc1ccc2c(c1)nc(CO)n2C)C1=C(O)CC(C)(C)CC1=O | 41 | ? | 3.5µM*
CCC(CC)c1nnc(NC(=O)c2cccnc2SC)s1 | / | -1% | /
S=C(Nc1ccc2c(c1)OCO2)NC1CCN(Cc2ccccc2)CC1 | ? | 13µM* | -2%
COC(=O)NNC(=O)COc1ccc2ccccc2c1Br | -82* | -1% | 16µM*
CN(C)S(=O)(=O)c1cccc(NC(=S)Nc2ccc(Cl)cc2Cl)c1 | ? | 13µM* | ?
O=C(Nc1ccncc1)c1ccc2c(c1)C(=O)N(C1CCCCC1)C2=O | 23 | 7.1µM* | -11%
O=C(c1ccccc1)N1CCC(c2nc3c(nnn3Cc3ccccc3Cl)c(=O)[nH]2)CC1 | -6 | ? | 11µM*
